# Laboratory results: PubChem BioAssay
# For some of these results: Potency and affinity values are given separately. Activity calls are given as the source filed them. Unless noted, how the calls were made is not given here.
# Assays:
# [1] = molecular target: 6-phosphogluconate dehydrogenase, decarboxylating (Homo sapiens) (UniProt P52209); experiment: inhibition of human phosphogluconate dehydrogenase – biochemical, recombinant enzyme, NADPH absorbance, primary screen (AID 1159550;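 active means at least 20% inhibition of 6-phosphogluconate dehydrogenase activity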); details: recombinant 6PGD, NADPH absorbance 341 nm; at 10 µM; stronger effect = higher value
# Chain of 6-phosphogluconate dehydrogenase, decarboxylating (Homo sapiens) (P52209 whole entry, looked up, the tested form may be a part): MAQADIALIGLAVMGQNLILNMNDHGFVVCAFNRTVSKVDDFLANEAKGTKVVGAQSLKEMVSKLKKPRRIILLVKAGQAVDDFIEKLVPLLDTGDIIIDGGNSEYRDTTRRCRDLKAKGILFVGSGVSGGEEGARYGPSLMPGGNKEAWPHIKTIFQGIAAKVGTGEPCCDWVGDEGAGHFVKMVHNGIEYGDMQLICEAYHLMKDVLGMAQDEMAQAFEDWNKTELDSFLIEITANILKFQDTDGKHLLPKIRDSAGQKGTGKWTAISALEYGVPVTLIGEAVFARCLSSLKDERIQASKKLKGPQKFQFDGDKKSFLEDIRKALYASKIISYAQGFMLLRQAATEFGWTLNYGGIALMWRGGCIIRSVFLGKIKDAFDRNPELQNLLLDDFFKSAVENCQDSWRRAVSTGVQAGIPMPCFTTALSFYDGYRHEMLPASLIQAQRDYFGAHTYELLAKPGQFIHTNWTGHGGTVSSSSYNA
# [2] = molecular target: Mitogen-activated protein kinase 7 (Homo sapiens) (UniProt Q13164); experiment: Gal4-ERK5 driven luciferase induction – cell-based, HTS, primary screen (AID 1508626;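 active means luciferase signal above three times the same-plate solvent-only control wells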;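 further: luciferase driven by Gal4-ERK5 fusion binding five Gal4 sites before minimal TATA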); details: HeLa Gal4-ERK5 transactivation, 18 h, at 5 µM, stronger effect = higher value
# Chain of Mitogen-activated protein kinase 7 (Homo sapiens) (Q13164 whole entry, looked up, the tested form may be a part): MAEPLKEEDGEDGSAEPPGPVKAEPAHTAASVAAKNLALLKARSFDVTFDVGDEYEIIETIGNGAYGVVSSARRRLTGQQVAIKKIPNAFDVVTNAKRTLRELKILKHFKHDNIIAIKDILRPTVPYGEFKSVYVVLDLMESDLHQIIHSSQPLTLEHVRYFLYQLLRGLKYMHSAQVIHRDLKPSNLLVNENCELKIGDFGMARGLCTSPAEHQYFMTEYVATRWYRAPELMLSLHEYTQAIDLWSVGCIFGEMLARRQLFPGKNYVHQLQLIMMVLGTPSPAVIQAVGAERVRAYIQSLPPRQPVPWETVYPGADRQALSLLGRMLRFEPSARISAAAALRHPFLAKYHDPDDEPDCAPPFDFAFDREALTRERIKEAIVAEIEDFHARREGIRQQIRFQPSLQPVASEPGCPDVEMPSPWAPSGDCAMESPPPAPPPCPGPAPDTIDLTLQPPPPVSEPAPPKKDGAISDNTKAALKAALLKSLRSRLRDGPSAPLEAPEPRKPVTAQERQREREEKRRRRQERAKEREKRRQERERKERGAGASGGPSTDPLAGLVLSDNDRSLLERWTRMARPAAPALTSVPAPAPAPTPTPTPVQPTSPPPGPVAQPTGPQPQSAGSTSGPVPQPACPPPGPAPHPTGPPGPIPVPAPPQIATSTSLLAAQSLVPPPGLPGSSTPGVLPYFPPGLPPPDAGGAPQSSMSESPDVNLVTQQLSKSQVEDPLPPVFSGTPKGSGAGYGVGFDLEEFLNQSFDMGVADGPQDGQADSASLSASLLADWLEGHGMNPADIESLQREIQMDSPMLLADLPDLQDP
# [3] = molecular target: Calcium-dependent protein kinase 1 (Plasmodium falciparum (isolate 3D7)) (UniProt P62344); experiment: PfCDPK1 kinase inhibitors, biochemical, TCAMS library (AID 1159585; cut-off not given, nearly all actives have IC50 up to about 0.98 µM;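 further: inhibitors leave more ATP so luminescence rises with inhibition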); details: recombinant PfCDPK1, Kinase-Glo ATP depletion luminescence
# Chain of Calcium-dependent protein kinase 1 (Plasmodium falciparum (isolate 3D7)) (P62344 whole entry, looked up): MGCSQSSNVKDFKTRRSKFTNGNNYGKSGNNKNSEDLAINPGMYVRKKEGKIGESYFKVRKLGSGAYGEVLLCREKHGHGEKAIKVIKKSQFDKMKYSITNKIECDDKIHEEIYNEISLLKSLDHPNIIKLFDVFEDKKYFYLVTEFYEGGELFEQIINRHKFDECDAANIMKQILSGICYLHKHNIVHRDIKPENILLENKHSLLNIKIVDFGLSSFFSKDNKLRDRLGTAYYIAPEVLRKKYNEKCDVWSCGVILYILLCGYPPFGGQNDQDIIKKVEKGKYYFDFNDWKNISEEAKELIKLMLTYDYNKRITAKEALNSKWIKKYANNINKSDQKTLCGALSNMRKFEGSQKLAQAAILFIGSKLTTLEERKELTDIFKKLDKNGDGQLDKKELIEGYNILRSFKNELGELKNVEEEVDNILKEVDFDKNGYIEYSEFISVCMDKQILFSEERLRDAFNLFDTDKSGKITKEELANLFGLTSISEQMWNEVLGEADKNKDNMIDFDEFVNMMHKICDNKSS
# [4] = molecular target: Plasmodium falciparum protein kinase 6 (PK6, PF3D7_1337100) (UniProt Q8IDW1); experiment: PfPK6 kinase inhibitors, biochemical, TCAMS library (AID 1159586); details: recombinant PfPK6, Kinase-Glo ATP depletion luminescence
# Chain of Plasmodium falciparum protein kinase 6 (PK6, PF3D7_1337100) (Q8IDW1 1-305): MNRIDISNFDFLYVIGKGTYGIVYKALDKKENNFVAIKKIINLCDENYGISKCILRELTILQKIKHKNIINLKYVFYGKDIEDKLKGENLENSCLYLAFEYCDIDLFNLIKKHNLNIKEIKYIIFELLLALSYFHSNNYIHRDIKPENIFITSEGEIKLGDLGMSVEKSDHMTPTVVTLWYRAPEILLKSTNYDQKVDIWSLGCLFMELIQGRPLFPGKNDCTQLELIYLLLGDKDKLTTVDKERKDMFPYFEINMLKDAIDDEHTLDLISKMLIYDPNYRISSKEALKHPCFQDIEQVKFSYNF
# [5] = molecular target: Protein kinase 7 (PK7), Plasmodium falciparum 3D7 (PF3D7_0213400) (UniProt Q7YTF7); experiment: inhibition of Plasmodium PK7 catalytic activity – biochemical, TCAMS antimalarial set, Kinase-Glo luminescence (AID 1159587); details: recombinant PfPK7, Kinase-Glo ATP depletion luminescence
# Chain of Protein kinase 7 (PK7), Plasmodium falciparum 3D7 (PF3D7_0213400) (Q7YTF7 1-343): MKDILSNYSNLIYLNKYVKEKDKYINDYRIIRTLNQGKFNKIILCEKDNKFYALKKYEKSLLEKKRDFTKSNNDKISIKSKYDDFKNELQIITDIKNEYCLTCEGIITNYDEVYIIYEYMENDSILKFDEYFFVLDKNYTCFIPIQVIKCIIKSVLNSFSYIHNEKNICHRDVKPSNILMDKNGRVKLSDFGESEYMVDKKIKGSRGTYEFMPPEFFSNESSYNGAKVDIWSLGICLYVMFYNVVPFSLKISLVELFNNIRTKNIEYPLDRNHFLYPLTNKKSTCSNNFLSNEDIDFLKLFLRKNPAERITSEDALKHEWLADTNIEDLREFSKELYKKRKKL
# [6] = molecular target: Calcium-dependent protein kinase 4 (Plasmodium falciparum (isolate 3D7)) (UniProt Q8IBS5); experiment: PfCDPK4 kinase inhibitors, biochemical, TCAMS library (AID 1159588; cut-off not given, nearly all actives have IC50 up to about 0.91 µM); details: recombinant PfCDPK4, Kinase-Glo ATP depletion luminescence
# Chain of Calcium-dependent protein kinase 4 (Plasmodium falciparum (isolate 3D7)) (Q8IBS5 whole entry, looked up): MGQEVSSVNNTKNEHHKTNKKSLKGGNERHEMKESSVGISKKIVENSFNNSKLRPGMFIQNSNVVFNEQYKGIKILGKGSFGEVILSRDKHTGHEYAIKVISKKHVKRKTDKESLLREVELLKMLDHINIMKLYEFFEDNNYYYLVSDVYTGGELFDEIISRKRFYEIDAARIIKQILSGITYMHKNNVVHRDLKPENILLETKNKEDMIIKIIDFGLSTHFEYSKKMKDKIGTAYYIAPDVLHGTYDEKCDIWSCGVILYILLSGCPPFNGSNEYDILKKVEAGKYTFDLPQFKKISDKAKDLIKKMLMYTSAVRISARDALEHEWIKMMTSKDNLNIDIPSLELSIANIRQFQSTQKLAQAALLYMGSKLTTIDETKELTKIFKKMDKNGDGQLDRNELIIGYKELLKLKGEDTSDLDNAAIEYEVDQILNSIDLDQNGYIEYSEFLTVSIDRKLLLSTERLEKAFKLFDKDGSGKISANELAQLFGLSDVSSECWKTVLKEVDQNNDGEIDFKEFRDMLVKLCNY
# [7] = growth inhibition, single agent or in combination, cell-based, chromothripsis tumors, cisplatin or BGB combos (AID 1671449; in the data active means inhibition above about 80%;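 further: cells exposed for 96 hours; 0% = vehicle DMSO and 100% = killing by high DMSO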); details: LFS_MB_P medulloblastoma cells
# [8] = growth inhibition, single agent and combos, cell-based, chromothripsis tumors, cisplatin or BGB combos (AID 1671450; in the data active means inhibition above about 80%;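 further: cells exposed to compound for four days; 0% = vehicle DMSO and 100% = cell killing by high DMSO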); details: HDN33 neuroblastoma cells, stronger effect = higher value
# [9] = growth inhibition, single agents and combos, ICB984, cell-based, cisplatin or BGB combos, synergistic combos for chromothripsis tumors (AID 1671451); details: ICB984 medulloblastoma cells, drug combinations, stronger effect = higher value;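 further: cells exposed for 96 hours before readout; 0% = vehicle DMSO and 100% = killing by high DMSO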
# [10] = growth inhibition, single agents and combos, LFS_MB_1R, cell-based, cisplatin or BGB combos, synergistic combos for chromothripsis tumors (AID 1671452; in the data active means inhibition above about 80%;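 further: cells exposed for 96 hours before readout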); details: LFS_MB_1R medulloblastoma cells, stronger effect = higher value
# [11] = growth inhibition, single agents and combos, HTB85, cell-based, BGB or cisplatin IC20 combos, synergistic combos for chromothripsis tumors (AID 1671453; in the data active means inhibition above about 80%;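 further: cells exposed for 96 hours before readout; 0% = vehicle DMSO and 100% = high DMSO killing control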); details: HTB85 osteosarcoma cells, drug combinations, stronger effect = higher value
# [12] = growth inhibition, single agents and combos, CRL2098, cell-based, BGB or cisplatin IC20 combos, synergistic combos for chromothripsis tumors (AID 1671454; in the data active means inhibition above about 80%;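 further: cells exposed for 96 h before readout; 0% = vehicle DMSO and 100% = killing by high DMSO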); details: CRL2098 osteosarcoma cells, drug combinations, stronger effect = higher value
# [13] = growth inhibition, single agents and combos, HD-MB03, cell-based, BGB or cisplatin IC20 combos, synergistic combos for chromothripsis tumors (AID 1671455; in the data active means inhibition above about 83%;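 further: 0% = vehicle DMSO and 100% = high DMSO as cytotoxic control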); details: HD-MB03 medulloblastoma cells, stronger effect = higher value
# [14] = growth inhibition, single agents and combos, UWB1.289, cell-based, BGB or cisplatin combos, synergistic combos for chromothripsis tumors (AID 1671456; in the data active means inhibition above about 80%;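 further: cells exposed to compound for four days; 0% = vehicle DMSO and 100% = killing by high DMSO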); details: UWB1.289 ovarian carcinoma cells, stronger effect = higher value
# [15] = growth inhibition, single agents and combos, LFS_MB_2R, cell-based, cisplatin combos, synergistic combos for chromothripsis tumors (AID 1671457; in the data active means inhibition above about 80%;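 further: cells exposed to compound for four days before readout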); details: LFS_MB_2R medulloblastoma cells, stronger effect = higher value
# [16] = growth inhibition, MDA-MB-436, cell-based, BGB or cisplatin combos, synergistic combos for chromothripsis tumors (AID 1671458); details: MDA-MB-436 breast carcinoma growth inhibition, drug combinations, stronger effect = higher value;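 further: cells exposed for 96 hours; 0% = vehicle DMSO and 100% = killing by high DMSO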
# [17] = UWB1.289_BRCA1 ovarian cancer growth, cell-based, BGB or cisplatin combinations (AID 1671459; in the data active means inhibition above about 80%); details: UWB1.289 BRCA1 ovarian carcinoma, drug combinations, stronger effect = higher value
# [18] = drug combination toxicity in non-malignant astrocytes – cell-based, BGB or cisplatin IC20 combos, cytotoxicity control for chromothriptic childhood tumor combination screen (AID 1671460; in the data active means inhibition above about 80%;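 further: cells exposed to compounds for 96 hours before viability readout; 0% = vehicle and 100% = killing control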); details: Human astrocytes, viability inhibition, drug combinations, at 0.5 µM, stronger effect = higher value
# [19] = BT084 cell growth, single and combined drugs, ICGC_MB145, cisplatin and BGB IC40 combos (AID 1671461; in the data active means inhibition above about 80%;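 further: cells exposed to drugs for 96 hours; 0% = vehicle DMSO and 100% = high DMSO full killing control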); details: BT084 medulloblastoma cells, drug combinations, stronger effect = higher value
# [20] = RCMB18 cell growth, single agent and combined, cisplatin and BGB IC40 combos (AID 1671462; in the data active means inhibition above about 80%;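 further: cells exposed to compound for four days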); details: RCMB18 medulloblastoma cells, stronger effect = higher value
# [21] = CRL1545 cell growth, single agent and combined, cisplatin and BGB IC20 combos (AID 1671464; in the data active means inhibition above about 80%;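 further: cells exposed to compound for 96 hours before readout; 0% = vehicle DMSO and 100% = high DMSO killing control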); details: CRL1545 osteosarcoma cells, stronger effect = higher value
# [22] = measured here: combination with BGB IC40, at 0.05 µM
# [23] = measured here: with BGB IC20 combination, at 0.5 µM
# [24] = measured here: with cisplatin IC20 combination, at 0.5 µM
# [25] = measured here: combination with cisplatin, at 0.5 µM
# [26] = measured here: combination with cisplatin, at 5 µM
compound,measurement,setting,value
COC(=O)[C@@H]1OC(=O)[C@H]2O[C@@]23[C@@]1(C)CCC1[C@@]2(C)CCC(=O)C(C)(C)C2C[C@@H](OC(C)=O)[C@]13C (some centres undefined),inhibition,[1],7.3% (inactive)
same,luciferase signal,[2],40 AU (inactive)
CCC[C@@H]([C@H](CC(C)C)C(=O)N[C@@H](CCCCNC(=O)OCc1ccccc1)C(=O)Nc1ncccn1)N(O)C=O,outcome,[3],inactive
same,outcome,[4],inactive
same,outcome,[5],inactive
same,outcome,[6],inactive
CCCO[C@H](C(=O)OC)[C@H](CC1Cc2ccccc2C1)C(=O)NCCC1=CCCCC1,outcome,[3],inactive
same,outcome,[4],inactive
same,outcome,[5],inactive
same,outcome,[6],inactive
CC[C@H](C)[C@H](NC(=O)[C@@H](CC1CCCCC1)[C@H](CC)N(O)C=O)C(=O)Nc1ccccn1,outcome,[3],inactive
same,outcome,[4],inactive
same,outcome,[5],inactive
same,outcome,[6],inactive
O=[N+]([O-])c1cccc(-c2nc3ccc(C4=N[C@@H]5CCCC[C@@H]5N4)cc3[nH]2)c1,outcome,[3],inactive
same,outcome,[4],inactive
same,outcome,[5],inactive
same,outcome,[6],inactive
Cc1[nH]c2ccccc2c1/C=N/Nc1nc(Nc2ccccc2)nc(Nc2ccccc2)n1,outcome,[3],inactive
same,outcome,[4],inactive
same,outcome,[5],inactive
same,outcome,[6],inactive
O=C(Cc1ccc[n+]([O-])c1)Nc1ccc(-c2cccc(-c3nc4ccc(C(F)(F)F)cc4[nH]3)c2)cc1,outcome,[3],inactive
same,outcome,[4],inactive
same,outcome,[5],inactive
same,outcome,[6],inactive
O=C(Cc1ccc[n+]([O-])c1)Nc1cccc(-c2cccc(-c3nc4ccc(C(F)(F)F)cc4[nH]3)c2)c1,outcome,[3],inactive
same,outcome,[4],inactive
same,outcome,[5],inactive
same,outcome,[6],inactive
CN(C)C(=S)N/N=C/c1cccc(O)c1O,outcome,[3],inactive
same,outcome,[4],inactive
same,outcome,[5],inactive
same,outcome,[6],inactive
CCCCCC(C)C(C)c1cc(O)c2c(c1)OC(C)(C)CC2c1cc[n+]([O-])cc1 (centres undefined),outcome,[3],inactive
same,outcome,[4],inactive
same,outcome,[5],inactive
same,outcome,[6],inactive
Nc1ccc(-c2nc3cc(C4=N[C@@H]5CCCC[C@@H]5N4)ccc3o2)cc1[N+](=O)[O-],outcome,[3],inactive
same,outcome,[4],inactive
same,outcome,[5],inactive
same,outcome,[6],inactive
CCCC[C@H](C(=O)NCc1ccccc1C(F)(F)F)N1C(=O)CCC1C(=O)Nc1ccc([N+](=O)[O-])cc1 (some centres undefined),outcome,[3],inactive
same,outcome,[4],inactive
same,outcome,[5],inactive
same,outcome,[6],inactive
COc1ccc(Nc2nc(N/N=C/c3cc(Br)ccc3O)nc(Nc3ccc([N+](=O)[O-])cc3)n2)cc1,outcome,[3],inactive
same,outcome,[4],inactive
same,outcome,[5],inactive
same,outcome,[6],inactive
Oc1c(/C=N/n2cnnc2)sc2ccccc12,outcome,[3],inactive
same,outcome,[4],inactive
same,outcome,[5],inactive
same,outcome,[6],inactive
O=[N+]([O-])c1ccc(-c2nc3ccc(C4=N[C@@H]5CCCC[C@@H]5N4)cc3[nH]2)cc1,outcome,[3],inactive
same,outcome,[4],inactive
same,outcome,[5],inactive
same,outcome,[6],inactive
CC(C)C[C@H](C(=O)N[C@H](C(=O)Nc1nccs1)C(C)(C)C)[C@H](CCC(F)(F)F)N(O)C=O,outcome,[3],inactive
same,outcome,[4],inactive
same,outcome,[5],inactive
same,outcome,[6],inactive
CC1(C(=O)O)CCC2(C)CCC3(C)C(=CC(=O)C4C5(C)CCC(OC(=O)CCC(=O)O)C(C)(C)C5CCC43C)C2C1 (centres undefined),inhibition,[1],6.14% (inactive)
same,inhibition,"[7]; at 0.5 µM, stronger effect = higher value",-21.3% (inactive)
same,inhibition,"[7]; measured here: combination with BGB IC20, at 0.005 µM",-7.44%
same,inhibition,"[7]; measured here: combination with BGB IC40, at 0.005 µM",-24.5%
same,inhibition,[7]; [22],-6.64%
same,inhibition,"[7]; measured here: combination with cisplatin, at 0.5 µM, stronger effect = higher value",-25.4%
same,inhibition,"[7]; measured here: combination with cisplatin, at 5 µM, stronger effect = higher value",6.61%
same,inhibition,"[8]; BGB combo, at 5 µM",-10.4%
same,inhibition,[8]; at 0.5 µM,-10.5% (inactive)
same,inhibition,"[8]; cisplatin combo, at 5 µM",-11.2%
same,inhibition,[8]; [23],-1.57%
same,inhibition,[8]; [24],-3.76%
same,inhibition,"[8]; single agent, at 5 µM",0.047%
same,inhibition,"[9]; BGB IC20 combo, at 0.005 µM",-6.54%
same,inhibition,"[9]; BGB IC40 combo, at 0.005 µM",-25.3%
same,inhibition,"[9]; BGB IC40 combo, at 0.05 µM",3.64%
same,inhibition,[9]; at 0.5 µM,-16.5% (inactive)
same,inhibition,"[9]; cisplatin combo, at 0.05 µM",3.64%
same,inhibition,"[9]; cisplatin combo, at 0.5 µM",-24%
same,inhibition,"[9]; cisplatin combo, at 5 µM",-37.6%
same,inhibition,"[9]; measured here: 5 uM single agent, at 5 µM",-21.7%
same,inhibition,[10]; at 0.5 µM,-0.8% (inactive)
same,inhibition,[10]; [22],-15.6%
same,inhibition,[10]; [25],21.2%
same,inhibition,[10]; [26],-0.5%
same,inhibition,[11]; at 0.5 µM,-18% (inactive)
same,inhibition,"[11]; measured here: with BGB IC20, at 0.5 µM",-38.9%
same,inhibition,"[11]; measured here: with BGB IC20, at 5 µM",-13.2%
same,inhibition,"[11]; measured here: with cisplatin IC20, at 0.5 µM",-4%
same,inhibition,"[11]; measured here: with cisplatin IC20, at 5 µM",-11%
same,inhibition,"[11]; single agent, at 5 µM",-22.6%
same,inhibition,[12]; at 0.5 µM,-75% (inactive)
same,inhibition,"[12]; measured here: combination with BGB at IC20, at 0.5 µM",-54.3%
same,inhibition,"[12]; measured here: combination with cisplatin at IC20, at 0.5 µM",-113%
same,inhibition,[13]; at 0.5 µM,0.23% (inactive)
same,inhibition,"[13]; measured here: combo with BGB at IC20, at 0.5 µM",-6.04%
same,inhibition,"[13]; measured here: combo with cisplatin at IC20, at 0.5 µM",5.01%
same,inhibition,[14]; at 0.5 µM,-3.45% (inactive)
same,inhibition,"[14]; measured here: inhibition with BGB combination, at 0.05 µM",-24.1%
same,inhibition,"[14]; measured here: inhibition with cisplatin combination, at 0.05 µM",-15.6%
same,inhibition,[15]; at 0.5 µM,-24.3% (inactive)
same,inhibition,[15]; [25],-26.3%
same,inhibition,[15]; [26],-19.2%
same,inhibition,[16]; at 0.5 µM,-23.5% (inactive)
same,inhibition,"[16]; measured here: BGB combination, at 0.5 µM",-21%
same,inhibition,"[16]; measured here: BGB combination, at 5 µM",-30.2%
same,inhibition,"[16]; measured here: cisplatin combination, at 0.5 µM",-40.5%
same,inhibition,"[16]; measured here: cisplatin combination, at 5 µM",-24%
same,inhibition,"[17]; BGB combination, concentration series, at 5 µM",-13.7%
same,inhibition,[17]; at 0.5 µM,-12.8% (inactive)
same,inhibition,"[17]; cisplatin combination, concentration series, at 5 µM",3.23%
same,inhibition,[18],-10.9% (inactive)
same,inhibition,[18]; measured here: combo with BGB IC20,-14.8%
same,inhibition,[18]; measured here: combo with cisplatin IC20,-13.4%
same,inhibition,[19]; at 0.5 µM,-17.1% (inactive)
same,inhibition,"[19]; cisplatin combination, at 0.5 µM",5.31%
same,inhibition,"[19]; cisplatin combination, at 5 µM",-38.2%
same,inhibition,"[19]; measured here: BGB IC40 combination 0.05 uM, at 0.05 µM",-1.75%
same,inhibition,"[19]; single agent, at 5 µM",-40.2%
same,inhibition,[20]; at 0.5 µM,-19.6% (inactive)
same,inhibition,"[20]; cisplatin combo, at 5 µM",13.2%
same,inhibition,"[20]; measured here: BGB IC40 combination, at 0.05 µM",-21.9%
same,inhibition,[20]; [25],-3.15%
same,inhibition,"[20]; single agent, at 5 µM",-16.1%
same,inhibition,[21]; at 0.5 µM,-42.7% (inactive)
same,inhibition,[21]; [23],-46.3%
same,inhibition,[21]; [24],-40.9%
same,inhibition,"[21]; single agent, at 0.05 µM",5.52%
same,inhibition,"[21]; single agent, at 5 µM",7.12%
CCOc1cc(/C=N/Nc2nc(C)cc(-n3nc(C)cc3C)n2)ccc1O,outcome,[3],inactive
same,outcome,[4],inactive
same,outcome,[5],inactive
same,outcome,[6],inactive
CCC[C@@H]([C@H](CC(C)C)C(=O)N[C@@H](CCCN=C(N)NS(C)(=O)=O)C(=O)Nc1nccs1)N(O)C=O,outcome,[3],inactive
same,outcome,[4],inactive
same,outcome,[5],inactive
same,outcome,[6],inactive
